Among the data in PubChem BioAssay (NCI) are growth values, retold here.

Some test systems named below: SK-MEL-2 melanoma; EKVX NSCLC; SN12C renal; UO-31 renal; TK-10 renal; ACHN renal; CAKI-1 renal; A498 renal; CCRF-CEM leukemia; MOLT-4 leukemia; SR leukemia; RPMI-8226 leukemia; OVCAR-8 ovarian; OVCAR-5 ovarian; OVCAR-4 ovarian; SK-OV-3 ovarian; IGROV1 ovarian; OVCAR-3 ovarian; HS 578T breast; NCI/ADR-RES ovarian.
Holding throughout (assay): NCI-60 one-dose screen, 48 h (100 = growth as untreated, 0 = no growth, -100 = all killed)
Holding throughout (conditions): 10 µM unless noted

This is part of a sample that, as a whole, favours compounds with a hit. Of some 83,000 tested, about 20% had one in any assay.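 Note: values are percent growth. 100 is the growth of untreated cells, values between 100 and 0 indicate rising inhibition; between -100 and 0 indicates cell death.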 A number with no mark means an inactive call. Calls of active or inactive are those of the source. The calls were made as follows: active = growth percent below 10; inactive = the rest.

As for `O=C(CCl)Oc1ccc(-c2ccccc2)c(Br)c1`, the growth is 104% in the assay on SK-MEL-2 melanoma; 115% in the assay with EKVX NSCLC; 109% in the assay with SN12C renal; 92.8% in the assay with UO-31 renal; 105% in the assay on TK-10 renal; 108% in the assay on ACHN renal. For the same compound, the growth with CAKI-1 renal is 98.5%; with A498 renal it was 95%; in the assay with CCRF-CEM leukemia it was 118%; in the assay with MOLT-4 leukemia, 105%; in the assay with SR leukemia, 96.9%; in the assay on RPMI-8226 leukemia it was 106%. Further, the growth with OVCAR-8 ovarian is 103%; in the assay on OVCAR-5 ovarian, 107%; in the assay with OVCAR-4 ovarian, 105%; in the assay on SK-OV-3 ovarian it was 104%; with IGROV1 ovarian, 112%; in the assay on OVCAR-3 ovarian, 108%. For the same compound, in the assay with HS 578T breast, the growth is 108%.
On to `O=CNc1ccc2c(c1)Cc1cccc(NC=O)c1-2`, for which the growth is 106% in the assay on SK-MEL-2 melanoma; 80.4% with EKVX NSCLC; 95.8% with SN12C renal; 78.8% in the assay on UO-31 renal; 98.7% in the assay on TK-10 renal; 85.8% in the assay with ACHN renal. Besides, the growth is 93% with CAKI-1 renal; 105% in the assay on A498 renal; 107% in the assay on CCRF-CEM leukemia; 75% with MOLT-4 leukemia; 108% with SR leukemia; 103% in the assay on RPMI-8226 leukemia. The growth in the assay with OVCAR-8 ovarian is 99.5%; in the assay on OVCAR-5 ovarian, 89.6%; in the assay on OVCAR-4 ovarian, 112%; in the assay on SK-OV-3 ovarian, 104%; in the assay on IGROV1 ovarian it was 103%; with OVCAR-3 ovarian it was 90.2%. Also, the growth is 97.1% in the assay on HS 578T breast and 99.7% with NCI/ADR-RES ovarian.
For `O=c1c(F)cn(Cc2ccccc2CCl)c(=O)n1Cc1ccccc1CCl`, the growth was 4.2% (active) in the assay with SK-MEL-2 melanoma; -4.31% (active) in the assay with EKVX NSCLC; -26.5% (active) in the assay on SN12C renal; -80.4% (active) in the assay on UO-31 renal; -30.8% (active) in the assay with TK-10 renal; -81.8% (active) in the assay on ACHN renal. Also, the growth with CAKI-1 renal is -84.5% (active); in the assay on A498 renal it was 76.3%; in the assay on CCRF-CEM leukemia, -42.9% (active); with MOLT-4 leukemia it was -40.3% (active); in the assay with SR leukemia it was -57.5% (active); in the assay on RPMI-8226 leukemia it was -48.6% (active). Further, the growth was -20.3% (active) in the assay with OVCAR-8 ovarian; -76.8% (active) in the assay on OVCAR-5 ovarian; -15.3% (active) in the assay with OVCAR-4 ovarian; 10.3% in the assay with SK-OV-3 ovarian; -37.3% (active) with IGROV1 ovarian; -44.6% (active) in the assay on OVCAR-3 ovarian. The growth is -3.05% (active) with HS 578T breast and -9.91% (active) with NCI/ADR-RES ovarian.
With `CN1CCN(CCCOc2cccc3nc(Nc4ccc(Cl)c(F)c4)ccc23)CC1`, the growth with SK-MEL-2 melanoma was 83.7%; in the assay with EKVX NSCLC, 61.7%; in the assay with SN12C renal it was 63.7%; in the assay with UO-31 renal, 22.5%; in the assay with TK-10 renal, 88.4%; with ACHN renal it was 10.5%. Besides, the growth with CAKI-1 renal was 56.2%; with A498 renal, 55.4%; in the assay on CCRF-CEM leukemia, 19.3%; in the assay on MOLT-4 leukemia, -22% (active); in the assay with SR leukemia, -16% (active); in the assay on RPMI-8226 leukemia it was 23.9%. The growth was 85% in the assay on OVCAR-8 ovarian; 58.6% with OVCAR-5 ovarian; 65.4% in the assay with OVCAR-4 ovarian; 82.7% in the assay on SK-OV-3 ovarian; 65.7% in the assay with IGROV1 ovarian; 69.9% in the assay with OVCAR-3 ovarian. Besides, in the assay with HS 578T breast, the growth was 52.7%.
Take `Cn1c(NCCc2ccc(O)c(O)c2)nc2c1c(=O)n(Cc1ccc(Br)cc1)c(=O)n2C`: the growth is 89.8% in the assay with SK-MEL-2 melanoma; 79.9% in the assay on EKVX NSCLC; 72.7% with SN12C renal; 30% in the assay with UO-31 renal; 68.8% in the assay on TK-10 renal; 32.9% with ACHN renal. In addition, the growth was 74.7% in the assay with CAKI-1 renal; 106% with A498 renal; 23% in the assay with CCRF-CEM leukemia; 29.3% in the assay on MOLT-4 leukemia; 61.6% in the assay with SR leukemia; 25.6% in the assay on RPMI-8226 leukemia. For the same compound, the growth in the assay on OVCAR-8 ovarian was 71.9%; in the assay on OVCAR-5 ovarian it was 99.4%; in the assay with OVCAR-4 ovarian it was 53.2%; with SK-OV-3 ovarian, 75.5%; in the assay on IGROV1 ovarian it was 37.7%; in the assay with OVCAR-3 ovarian it was 69.4%. Moreover, in the assay with HS 578T breast, the growth is 95.3%.
On to `c1csc(C2=NN3C(C2)c2ccccc2OC3c2ccncc2)c1` (stereo unspecified), for which the growth was 96.3% with SK-MEL-2 melanoma; 78.2% in the assay with EKVX NSCLC; 89.9% in the assay on SN12C renal; 64.5% in the assay with UO-31 renal; 111% with TK-10 renal; 97.7% with ACHN renal. Also, the growth is 78.2% with CAKI-1 renal; 110% in the assay on A498 renal; 95.8% in the assay with CCRF-CEM leukemia; 94.4% with MOLT-4 leukemia; 100% in the assay on SR leukemia; 92.8% in the assay on RPMI-8226 leukemia. For the same compound, the growth in the assay on OVCAR-8 ovarian was 96.1%; in the assay with OVCAR-5 ovarian, 108%; in the assay on OVCAR-4 ovarian, 90.9%; with SK-OV-3 ovarian, 93.8%; with IGROV1 ovarian, 76.1%; in the assay with OVCAR-3 ovarian it was 98.9%. For the same compound, the growth was 87.2% in the assay with HS 578T breast and 98.4% with NCI/ADR-RES ovarian.
For `Cn1cc(-c2nonc2-c2c[nH]c3ccccc23)c2cccnc21`, the growth in the assay on SK-MEL-2 melanoma was 8.48% (active); in the assay with EKVX NSCLC, 49.7%; in the assay with SN12C renal, 39.6%; in the assay on UO-31 renal, 55.7%; in the assay with TK-10 renal, 75.3%; in the assay with ACHN renal, 60.9%. Besides, the growth in the assay with CAKI-1 renal is 39.3%; with A498 renal, 17.1%; in the assay on CCRF-CEM leukemia, 20.2%; with MOLT-4 leukemia it was 16.5%; in the assay with SR leukemia it was 23.5%; with RPMI-8226 leukemia, 40.8%. Also, the growth in the assay with OVCAR-8 ovarian is 47.8%; in the assay on OVCAR-5 ovarian it was 72.3%; with OVCAR-4 ovarian it was 74.5%; in the assay with SK-OV-3 ovarian, 41.7%; with IGROV1 ovarian, 39.4%; in the assay with OVCAR-3 ovarian it was 15.2%. Besides, the growth is 36.1% with HS 578T breast and 13% with NCI/ADR-RES ovarian.
For `COc1cc(/C=C/c2cc(/C=C/c3ccc(O)c(OC)c3)n(-c3c(C)cccc3C)c(=O)n2)ccc1O`, the growth with SK-MEL-2 melanoma is -6.04% (active); with EKVX NSCLC, 17.7%; in the assay on SN12C renal, 11.6%; in the assay with UO-31 renal, 1.61% (active); in the assay with TK-10 renal, 27.4%; in the assay with ACHN renal, 6.48% (active). Moreover, the growth was 17.2% with CAKI-1 renal; -6.94% (active) in the assay with A498 renal; 7.03% (active) with CCRF-CEM leukemia; 6.55% (active) in the assay with MOLT-4 leukemia; 0.0669% (active) in the assay with SR leukemia; -27.4% (active) with RPMI-8226 leukemia. Besides, the growth is 0.393% (active) in the assay on OVCAR-8 ovarian; 9.05% (active) in the assay on OVCAR-5 ovarian; 3.15% (active) in the assay with OVCAR-4 ovarian; -37.7% (active) with SK-OV-3 ovarian; 9.72% (active) with IGROV1 ovarian; 5.84% (active) in the assay on OVCAR-3 ovarian. The growth in the assay on HS 578T breast is -4.97% (active).
